Test results reported in PubChem BioAssay (NCI).
This is part of a sample that, as a whole, favours compounds with a hit. Of some 83,000 tested, about 20% had one in any assay.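 Growth was measured after 48 h exposure to one concentration of compound in 96-well plates. Values under 10 count as active.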 Unmarked numbers belong to inactive results. Activity calls are given as the source filed them.

System: HL-60(TB) leukemia
Assay: NCI-60 one-dose screen, 48 h (100 = growth as untreated, 0 = no growth, -100 = all killed)
Settings: 10 µM unless noted

Row | SMILES | growth
1 | CC[C@@](C)(NC(=O)C(C)(C)NC(=O)[C@@H](NC(=O)[C@@H]1CCCN1C(=O)C(C)(C)NC(=O)[C@H](CC(C)C)NC(=O)CNC(=O)C(C)(C)NC(=O)[C@@H](NC(=O)C(C)(C)NC(=O)[C@H](CCC(N)=O)NC(=O)[C@H](C)NC(=O)C(C)(C)NC(=O)[C@H](C)NC(=O)C(C)(C)NC(=O)[C@@H]1CCCN1C(=O)C(C)(C)NC(C)=O)C(C)C)C(C)C)C(=O)N[C@@H](CCC(N)=O)C(=O)N[C@@H](CCC(N)=O)C(=O)N[C@H](CO)Cc1ccccc1 | -50.8% [4.25 µM] (active)
2 | O=C1c2c(c3c4cc(Br)ccc4[nH]c3c3ccc4ccccc4c23)C(=O)N1CCN1CCCCC1 | 1.48% (active)
3 | O=C(/C=C/c1cn(-c2ccccc2)nc1-c1ccc(Cl)cc1)c1cc2ccccc2oc1=O | 85.6%
4 | C=C(C)[C@@H]1CC[C@]2(COCCCNCCCN)CC[C@]3(C)[C@H](CC[C@@H]4[C@@]5(C)CC[C@H](O)C(C)(C)[C@@H]5CC[C@]43C)[C@@H]12 | -28.1% (active)
5 | COc1ccc(N2C(=O)c3cc(OC)c(OC)cc3NC2SCc2ccccc2)cc1 (stereo not given) | 110%
6 | CCOP(=O)(OCC)OC[C@]12CC[C@@H](C)[C@H](C)C1C1=CC[C@@H]3[C@@]4(C)CCCNC(C)(C)[C@@H]4CC[C@@]3(C)[C@]1(C)CC2 (stereo not given in full) | -67.7% (active)
7 | Cc1csc(/N=C(N)/N=C(\N)c2cccnc2)n1 | 65.9%
8 | CC(C)(C)CC(C)(C)n1nnnc1C(Nc1ccccc1)c1cc2cccc3ccc4cccc1c4c32 (stereo not given) | 101%
9 | Cc1ccc2c(c1)Oc1nc(N)c(C#N)c(N)c1C2Sc1ccc(F)cc1 (stereo not given) | -51.7% (active)
10 | O=C(O)c1ccc(-n2c(=O)n(-c3cccc(C(F)(F)F)c3)c(=O)c3cc(-c4ccc(F)cc4F)ccc32)cc1 | -41.4% (active)
11 | Brc1ccc(-c2cc(-c3ccc4c(c3)OCCO4)n[nH]2)s1 | 3.16% (active)
12 | O=C(COc1ccc(/C=C2\C(=O)Nc3cc(Cl)ccc32)cc1)Nc1ccc(Cl)cc1 | 61%
13 | C=CCn1c(-c2nc3ccc(C(=C(C#N)C#N)c4ccccc4)cc3[nH]2)cc2cc(Br)ccc21 | 59.2%
14 | C=CC(=O)N1CCC=C(c2cc3c(N[C@H](C)c4ccccc4)ncnc3[nH]2)C1 | 72.4%
15 | COC(=O)c1cccc(NC2=CC(=O)C(C)=C(C)C2=O)c1 | 42%
16 | CS(=O)(=O)c1nccc(-c2c(-c3ccc(F)c(OCCc4ccc(F)cc4)c3)nc3sccn23)n1 | -12.1% (active)
17 | C=C(C)[C@@H]1CC[C@]2(C(=O)O)CC[C@]3(C)[C@H](CC[C@@H]4[C@@]5(C)C/C(=C/c6ccccn6)C(=O)C(C)(C)[C@@H]5CC[C@]43C)[C@@H]12 | 15.3%
18 | Cc1ccc(-n2cc(/C=C/C(=O)c3ccc(S(C)(=O)=O)cc3)c(-c3ccc(S(C)(=O)=O)cc3)n2)cc1 | 69.4%
19 | Cc1ccc([C@H]2c3[nH]c4ccccc4c3C[C@H]3C(=O)N(CCCCCCC(=O)NO)CC(=O)N23)s1 | 50.1%
20 | COc1cc(/C=C/C(=O)c2ccc(C(F)(F)F)cc2)ccc1Oc1nc(NCCO)nc(N2CCOCC2)n1 | 53.4%

Row | SMILES | growth
21 | Cc1cc(=O)oc2cc(OCCCOc3ccc(/C=C/C(=O)Nc4ccc(Br)cc4)cc3)ccc12 | 95.8%
22 | N#C/C(=C\c1ccc(-c2ccc(Cl)c(Cl)c2)o1)C(=O)Nc1ncc(Cc2ccc(Cl)cc2)s1 | 51.5%
23 | COc1ccc2c(c1)c(CC(=O)[Se]CCC#N)c(C)n2C(=O)c1ccc(Cl)cc1 | -43.8% (active)
24 | Cc1ccc(-c2nnc(SCc3ccc(O)c4ncccc34)n2-c2ccccc2)cc1 | 0.292% (active)
25 | CCNC(=O)Oc1ccc(/C(=C(/C)c2ccc(Cl)cc2)c2ccc(OCCN3CCCCCC3)cc2)cc1 | 1.41% (active)
26 | CCOC(=O)c1cnc2c(-c3ccc(Cl)c(Cl)c3)cnn2c1 | 59.5%
27 | Oc1ccccc1-c1nnc(SCc2ccc(O)c3ncccc23)o1 | 26.3%
28 | CCOC(=O)c1c(Nc2ccccc2)nn2c(-c3ccco3)c(C#N)cnc12 | 110%
29 | N#Cc1c(-c2cccs2)cc(-c2cnccn2)nc1SCC(=O)N/N=C/c1cccs1 | 96.2%
30 | Cc1ccsc1[C@H]1c2[nH]c3ccccc3c2C[C@H]2C(=O)N(CCCCCCC(=O)NO)CC(=O)N12 | 104%
31 | N#Cc1c(-c2cccs2)cc(-c2cnccn2)nc1SCC(=O)Nc1ccc(Br)cc1 | 107%
32 | CC(C)(C)c1ccc(C(=O)Nc2sc3c(c2C(N)=O)CCC(O)C3)cc1 (stereo not given) | 37.2%
33 | Cc1ccc(C2=NN(C)C(=O)C3(CCCC3)C2)cc1 | 77.8%
34 | Clc1ccc2oc3c(NCCCN4CCOCC4)c4ccccc4nc3c2c1 | 20.8%
35 | O=C(CCn1c[n+](CC(=O)c2ccc(F)cc2)c2ccccc21)Nc1cccc2cccnc12 | 36.7%
36 | COc1ccc(-c2nc3cccc(O)c3c(=O)n2Cc2ccccc2)cc1COc1ccc(NC(C)=O)cc1 | 45.4% [3 µM]
37 | O=C(CSc1nnc(-c2ccc(Cl)cc2)n1-c1ccccc1)Nc1ccc(Cl)cc1 | 79.8%
38 | COc1ccc(-n2c(SCC(=O)Nc3ccc(-c4nc5ccccc5[nH]4)cc3)nc3ccccc3c2=O)cc1 | 45.6%
39 | N#C/C(=C\c1ccc(N2CCCCC2)cc1)C(=O)Nc1sc2c(c1C#N)CCC2 | 98.7%
40 | C=C(C)C(=O)O[C@H]1C[C@@]2(C)OC(=CC2=O)[C@H](C)[C@H](O)[C@H]2OC(=O)C(=C)[C@@H]21 | 14.3%
